Source: PubChem (National Center for Advancing Translational Sciences (NCATS))
Tau fluor cs – counter-screen for tau fibril formation inhibitors; 280,000 compounds, 0.93% hits; AID 1463; tau K18 P301L Alexa594 fluorescence, heparin fibrillization; Potency, µM (titrated, usually from 57.7 µM); note: nearly all actives have a fitted effect of over 55% in size
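Human tau K18 P301L (15 uM unlabeled, 0.24 uM Alexa 594-labeled) in 100 mM sodium acetate pH 7 with 20 uM heparin, 6 hr at 37 C. ThT 30 uM added, 1 hr ambient; Alexa 594 FP and total fluorescence read at 555/632 nm.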
Tau ThT inhib – inhibitors of human tau fibril formation, thioflavin T binding; recombinant tau K18 P301L (four-repeat tau fragment), heparin-induced fibrillization, ThT fluorescence; Potency, µM (top dose mostly 57.4 µM), most hits filed as inhibitors; P10636; 270,000 compounds, 2.1% hits; note: nearly all actives have a fitted effect of over 55% in size
Target sequence (P10636 561-689 P618L limits assumed): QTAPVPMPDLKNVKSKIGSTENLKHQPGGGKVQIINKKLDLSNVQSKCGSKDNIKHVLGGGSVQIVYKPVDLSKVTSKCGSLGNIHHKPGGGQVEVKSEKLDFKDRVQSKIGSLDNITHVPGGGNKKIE
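Tau K18 P301L fragment (15 uM unlabeled plus 0.24 uM Alexa 594-labeled) in 100 mM sodium acetate pH 7 with compound, fibrillization induced by 20 uM heparin for 6 hr at 37 C. Thioflavin T (30 uM) added, fluorescence read after 1 hr (ex 450, em 510 nm).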
Coupling enz – inhibits coupling enzyme system, counter-screen for aldolase hits. 290,000 compounds, 0.67% hits. activity change, negative = inhibition, % at 58.2 µM, hits read low. coupling enzyme system counterscreen, AmpLite Red fluorescence; in the data active = activity change below about -30%
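Compounds tested against the coupling enzymes alone at 57.5 uM final; readout was AmpLite Red fluorescence (525/598 nm) after 20 min at RT.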
Tau FP inhib – inhibitors of human tau fibril formation. K18 P301L tau heparin fibrillization, Alexa594 FP, 6 h. Potency, µM (series often up to 57.7 µM), most hits filed as inhibitors. 280,000 compounds, 0.39% hits. AID 1468; note: nearly all actives have a fitted effect of over 55% in size
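Steps: dispense K18 P301L tau (15 uM plus 0.24 uM Alexa 594 tracer, final) in pH 7 sodium acetate; add compound; add heparin (20 uM final); incubate 6 hr, 37 C; add ThT (30 uM final); after 1 hr ambient, read FP.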
Sfp PPTase inh – Sfp phosphopantetheinyl transferase inhibition; Q9F4F7; Biochemical Sfp PPTase activity, qHTS; Potency, µM, usual class: inhibitors; 310,000 compounds, 3.5% hits; AID 1490;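 note: the enzyme is Sfp with the accession as filed and its product quenches rhodamine fluorescence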
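Compounds were incubated with enzyme (final 15 nM) for 15 min at room temperature before substrate addition started the reaction. Fluorescence at 525 nm excitation, 598 nm emission was recorded immediately and after 30 minutes.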
Large screens that a line does not name were inactive; [ ] = remark or other dose. This is a sample that favours compounds with a hit; in the whole collection about 5.2% have one here. Unless noted, calls come from the whole dose curve; as a rule, active = well fitted curve in the direction sought with a large enough effect; inconclusive = small, poorly fitted or top-dose-only effect, or another doubt; inactive = no such curve, though single readings can be large; an effect the other way counts as inactive or inconclusive.

CCOc1ccc(-c2nnc(SCC(=O)NCc3ccc(Cl)cc3)o2)cc1	none (no result: Coupling enz, Sfp PPTase inh)
CSc1ccc(C(=O)/C=C/c2ccc(N)cc2)cc1	Tau fluor cs inconclusive, Tau ThT inhib 16µM
Cc1cc(N2CCCCC2)nc2ccc(NC(=O)/C=C/c3ccccc3OC(C)C)cc12	Tau fluor cs 7.08µM[quencher], Tau ThT inhib inconclusive (no result: Coupling enz, Sfp PPTase inh)
O=C(Nc1ccc(N2CCOCC2)c(Cl)c1)c1cc2ccccc2o1	Tau fluor cs inconclusive, Tau ThT inhib inconclusive, Coupling enz -33
COc1cc(-c2cc(OC)c3c(C)oc(C)c3c(=O)c2)ccc1OC(=O)c1ccccc1Cl	Tau ThT inhib inconclusive (no result: Coupling enz, Sfp PPTase inh)
CC(=O)Nc1ccc(Nc2nc(C)c([N+](=O)[O-])c(Nc3ccc(NC(C)=O)cc3)n2)cc1	Tau ThT inhib 13µM, Tau FP inhib inconclusive
Cc1cccc(C(=O)NC(=O)Nc2ccc(-n3nc(C(F)(F)F)cc3C(F)(F)F)cc2)c1	none (no result: Coupling enz, Sfp PPTase inh)
OC(CNCCc1ccc(C(F)(F)F)cc1)COC(c1ccccc1)c1ccccc1 (stereo not drawn)	Sfp PPTase inh 56µM (no result: Tau fluor cs, Tau ThT inhib, Tau FP inhib)
COc1ccc(/C=N\Nc2ccc([N+](=O)[O-])cc2[N+](=O)[O-])c(C(=O)O)c1OC	Tau ThT inhib 14µM, Sfp PPTase inh 79µM
CCc1ccc(NC(=O)Cn2cc(S(=O)(=O)N3CCCC3)c(S(=O)(=O)N3CCCC3)c2)cc1	none (no result: Coupling enz, Sfp PPTase inh)
N#CC1=C(S)N(c2ccccc2)C(c2ccc(-c3cc(Cl)ccc3Cl)o2)NC1=O (stereo not drawn)	Tau ThT inhib inconclusive, Tau FP inhib inconclusive, Sfp PPTase inh 28.2µM
COC(=O)c1cc2sc(Cl)cc2n1Cc1nc(-c2cccc(C)c2)oc1C	Sfp PPTase inh inconclusive
COc1ccc(-c2coc3c(CN4CCCCC4)c(O)c(CN4CCCCC4)c(O)c3c2=O)cc1	Tau ThT inhib inconclusive, Sfp PPTase inh 16µM
O=C1/C(=N\S(=O)(=O)c2cccs2)C([n+]2cccc(Cc3ccccc3)c2)=C([O-])c2ccccc21	Tau ThT inhib inconclusive, Coupling enz -38
CN=c1scc(-c2ccc(OC)cc2)n1/N=C(\C)c1cccnc1	Tau fluor cs inconclusive, Tau ThT inhib 11µM
CC(=O)Oc1ccc(N2C(=O)C3C(C2=O)C2C=CC3C23CC3)cc1[N+](=O)[O-] (stereo not drawn)	Tau ThT inhib inconclusive
CCN(CC)c1ccc(C2Nc3cccc4cccc(c34)N2)c(O)c1	Tau fluor cs 14µM[quencher], Tau ThT inhib 16µM
NS(=O)(=O)c1ccc(N/N=C/c2ccc[nH]2)c([N+](=O)[O-])c1	Tau fluor cs inconclusive, Tau ThT inhib 7.9µM
CCOC(=O)N1CCN(C(=O)c2ccc3c(SCC(=O)O)c4c(nc3c2)CCCC4)CC1	none
COc1ccccc1-c1cc(NCc2cnc(C)cn2)ncn1	Sfp PPTase inh 50µM (no result: Tau fluor cs, Tau ThT inhib, Tau FP inhib)
Cc1cc(Br)ccc1N=C1NC(=O)CS1	Sfp PPTase inh 39.8µM (no result: Tau fluor cs, Tau ThT inhib, Tau FP inhib)
Cc1ccc(NC(=O)c2sc3nc4c(cc3c2N)CN(Cc2ccccc2)CC4)cc1	Tau ThT inhib inconclusive (no result: Coupling enz, Sfp PPTase inh)
COc1ccc(OC)c(S(=O)(=O)Nc2cccc(-c3ccc(N4CCCCC4)nn3)c2)c1	Tau ThT inhib inconclusive, Tau FP inhib inconclusive (no result: Coupling enz, Sfp PPTase inh)
CCCNC(=O)OC[C@@H]1O[C@H](CCO/N=C(\C)CCN2CCc3nc(CC)c(CC)cc3C2)C=C[C@@H]1Oc1ccc(OC)cc1	none
CC(Cc1cccs1)NC(=O)Nc1ccc(Cl)c(Cl)c1 (stereo not drawn)	Tau fluor cs inconclusive, Tau FP inhib 25µM
CC1(C)OC(=O)C(=Cc2ccc(-c3ccc(Cl)c(C(=O)O)c3)o2)C(=O)O1	Sfp PPTase inh 79.4µM
CCCN1C(=O)/C(=C\c2nc3ccccc3c(=O)[nH]2)c2ccccc21	Tau ThT inhib 22µM, Sfp PPTase inh inconclusive
CC1(C)CC(=O)c2cc(-c3nc(-c4ccc(Cl)cc4)cs3)c(=O)n(-c3cccc(F)c3)c2C1	none (no result: Coupling enz, Sfp PPTase inh)
Cc1ccc(Nc2nnns2)cc1C	Tau ThT inhib inconclusive, Sfp PPTase inh 22µM
O=C(Nc1nc2ccc(Cl)cc2s1)c1ccc(Br)o1	none
CN(Cc1ccccc1F)c1ncnc2sccc12	none (no result: Tau fluor cs, Tau ThT inhib, Tau FP inhib)
Clc1ccc(/C=N/N2CCN(Cc3ccccc3Cl)CC2)cc1	none
CC(C)CC1(C(=O)NCC2CC2)C=CCN1C(=O)c1ccccc1 (stereo not drawn)	none
